Data as given in PubChem BioAssay (NCATS).
Records with an inconclusive call do not appear. Values without a mark were called inactive. The source made the active and inactive calls. The call rests on the fitted dose curve; in most records, active means well fitted inhibition curve with a large enough effect; inconclusive means small, poorly fitted or top-dose-only effect; inactive means flat fitted curve, though single readings scatter.

Assay: Primary qHTS for inhibitors of nuclear receptor binding SET domain protein 2 (NSD2) in an isogenic RCH-ACV NSD2 p.E1099K mutant (9B) (AID 1645876); further: nearly all actives have a fitted effect of over 70% in size
Details: RCH-ACV (leukaemia line) NSD2 E1099K (9B) viability, CellTiter-Glo, 72 h; series mostly up to 44.9 µM; activity change, negative = viability loss: at the top concentration
On the % scale 0 is the no-effect control and ±100 the full control effect; potency means the concentration at half of the fitted maximal effect.

Structure (SMILES)	activity change, negative = viability loss	Potency	outcome
CCC(CC)(CNC(=O)CCCO)c1cccc(OC)c1	5.12%		
C[C@]12CC[C@H]3[C@@H](CCC4=CC(=O)CC[C@@H]43)[C@@H]1CC[C@@H]2OC(=O)CCC1CCCCC1		23.7 µM (active)	
CNCC(=O)c1ccc(O)c(O)c1	-16.8%		
CCCOC(=O)c1cncn1C(C)c1ccccc1 (centres undefined)	-4.41%		
C[C@]12CC[C@@H]3c4ccc(OC(=O)N(CCCl)CCCl)cc4CC[C@H]3[C@@H]1CC[C@@H]2OP(=O)(O)O		inactive	
CC(C)c1c(CN(C)C(C)Cc2ccccc2)n(C)n(-c2ccccc2)c1=O (centres undefined)			inactive
COc1cc(OC)c(OC)cc1C=O	-0.944% [at 91.9 µM]		
CN1CCC(O)(c2ccc(F)cc2)C(C(=O)c2ccc(F)cc2)C1 (centres undefined)	-4.8%		
C[C@H]1[C@@H]2Cc3ccc(O)cc3[C@@]1(C)CCN2C	-12% [at 231 µM]		
O=C(Nc1ccc(Br)cc1)c1cc(Br)cc(Br)c1O			inactive
CC(=O)NC1CCSC1=O (centres undefined)	1.32%		
O=c1oc2ccccc2c(O)c1Cc1c(O)c2ccccc2oc1=O		21.1 µM (active)	
COc1cccc(C(=O)CCN[C@@H](C)[C@H](O)c2ccccc2)c1		16.8 µM (active)	
C[C@]12CCC(=O)C=C1CC[C@@H]1[C@@H]2CC[C@@]2(C)[C@H]1CC[C@]2(C)O		23.7 µM (active)	
O=C1c2ccccc2C(=O)c2ccccc21	-2.1% [at 17.3 µM]		
CC(Cc1ccccc1)NCCn1cnc2c1c(=O)n(C)c(=O)n2C (centres undefined)	-23.1% [at 91.9 µM]		
CCN(CCO)CCn1c(Cc2ccccc2)nc2c1c(=O)n(C)c(=O)n2C	-18.7%		

Structure (SMILES)	activity change, negative = viability loss	Potency	outcome
COc1c2c(cc3c1OCO3)CCN(C)C2	-9.97%		
CN1CC[C@]23c4c5ccc(O)c4O[C@H]2[C@@H](O)CC[C@H]3[C@H]1C5	4.59% [at 91.9 µM]		
C=CCN1C[C@H](C)N([C@H](c2ccc(C(=O)N(CC)CC)cc2)c2cccc(OC)c2)C[C@H]1C		inactive	
COP(=S)(OC)Oc1ccc(S(=O)(=O)N(C)C)cc1	-16.6%		
C[C@]12CC[C@H]3[C@@H](CCC4=CC(=O)CC[C@@H]43)[C@@H]1CC[C@@H]2OC(=O)CCc1ccco1		23.7 µM (active)	
O=c1[nH]oc2c1CCNC2	0.893%		
CC(=O)OCC1=C(C(=O)O)N2C(=O)[C@@H](N)[C@H]2SC1	-0.352%		
CC(C)NC(C)C			inactive
COP(=S)(OC)Oc1cc(Cl)c(Cl)cc1Cl			inactive
CC(C)N(CCC(C(N)=O)(c1ccccc1)c1ccccn1)C(C)C (centres undefined)		inactive	
CC(Cc1ccccc1)N(C)Cc1ccco1 (centres undefined)			inactive
CCCCCCC(=O)CCCCCC/C=C/C[C@@H](O)[C@H](O)[C@@](N)(CO)C(=O)O			inactive [at 17.3 µM]
COc1ccc2c(c1OC)C(=O)O[C@H]2[C@@H]1c2cc3c(cc2CCN1C)OCO3	-4.66%		
NC(=O)c1cc([N+](=O)[O-])cc([N+](=O)[O-])c1	2.54%		
C[C@H](N)C(=O)c1ccccc1			inactive [at 155 µM]
O=C1OC(c2ccc(O)c(S(=O)(=O)O)c2)(c2ccc(O)c(S(=O)(=O)O)c2)c2c(Br)c(Br)c(Br)c(Br)c21	-3.96%		
CC[N+]1(CC)CCC(OC(=O)C(O)(c2ccccc2)c2ccccc2)C1 (centres undefined)	3.46%		
